Assay outcomes deposited in PubChem by National Center for Advancing Translational Sciences (NCATS).
Shiga toxin inh – blocks Shiga toxin action in Vero cells; Vero cells, Shiga toxin protein synthesis inhibition reporter; inhibition, % at 38.7 µM; 290,000 compounds, 9.2% hits; in the data active means inhibition mostly above about 28%, no sharp cut-off; inactive means mostly below about 43%; further: 0% is about no effect
Giardia FBPA inh – Giardia lamblia aldolase inhibition; purified Giardia FBPA; Potency, µM (highest dose often 59.6 µM), for the others: at the top dose activity, negative = inhibition, usual class: inhibitors; 290,000 compounds, 0.71% hits; AID 2451; further: potency means the concentration at half of the fitted maximal effect; on the % scale 0 is the no-effect control and ±100 the full control effect; nearly all actives have a fitted effect of over 55% in size
Target sequence (A8B2U2 whole entry, looked up): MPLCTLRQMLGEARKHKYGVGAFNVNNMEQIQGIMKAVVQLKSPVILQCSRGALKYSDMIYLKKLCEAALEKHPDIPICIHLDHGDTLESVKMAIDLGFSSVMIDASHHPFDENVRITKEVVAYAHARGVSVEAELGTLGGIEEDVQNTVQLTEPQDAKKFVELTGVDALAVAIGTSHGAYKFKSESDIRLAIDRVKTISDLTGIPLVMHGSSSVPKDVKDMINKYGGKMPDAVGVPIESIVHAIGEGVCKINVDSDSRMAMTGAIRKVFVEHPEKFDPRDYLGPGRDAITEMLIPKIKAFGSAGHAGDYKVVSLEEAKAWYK
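Giardia FBPA (40 nM reagent) was preincubated 10 min at RT with compound (up to 57.5 uM final), then substrate plus GAPDH/TPI/NAD/arsenate coupling system with diaphorase/resazurin was added; resorufin fluorescence (525/598 nm) was read after 20 min.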
CHX counter – counter-screen hit for Shiga toxin inhibitors, cycloheximide. cell reporter, cycloheximide protein synthesis inhibition counterscreen. AID 2314. max response, %. 300,000 compounds, 12% hits; in the data active means max response mostly above about 13%, no sharp cut-off; inactive means mostly below about 14%; further: read at 38.3 µM for the half of the compounds with a filed dose; 0% is about no effect
Tb PYK inh – blocks Trypanosoma brucei pyruvate kinase; Q57TT1; TbPYK enzyme, Kinase-Glo Plus ATP luminescence, 45 min; Potency, µM (highest dose often 76.8 µM), for inactives: at the top dose activity, negative = inhibition, usual class: inhibitors; 410,000 compounds, 0.12% hits; further: potency means the concentration at half of the fitted maximal effect; on the % scale 0 is the no-effect control and ±100 the full control effect; nearly all actives have a fitted effect of over 50% in size
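Enzyme and substrate buffer are dispensed first and compound is pin-transferred. ADP at 130 uM final then starts the reaction, which runs 45 min at room temperature. Detection reagent is added for 10 min before luminescence is imaged.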
LmPK inhibitor – blocks Leishmania mexicana pyruvate kinase activity; 290,000 compounds, 0.37% hits; Potency, µM (highest dose often 57.5 µM), without a hit: at the top dose activity change, negative = inhibition, actives largely listed as inhibitors; purified LmPK, Kinase-Glo ATP luminescence, 1 h; further: potency means the concentration at half of the fitted maximal effect; on the % scale 0 is the no-effect control and ±100 the full control effect
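Pyruvate kinase activity monitored as ATP production (luciferase luminescence). Conditions: 0.1 nM enzyme, 0.5 mM PEP, 0.1 mM ADP, 1 h, RT; normalized against uninhibited and no-enzyme wells.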
Sm TGR block – inhibitors of Schistosoma mansoni thioredoxin glutathione reductase; Q962Y6; purified TGR, DTNB reduction, TNB absorbance 405 nm; Potency, µM (series often up to 114 µM), for the others: at the top dose activity change, negative = inhibition, hits mostly inhibitors; 360,000 compounds, 3% hits; further: potency means the concentration at half of the fitted maximal effect; on the % scale 0 is the no-effect control and ±100 the full control effect; nearly all actives have a fitted effect of over 60% in size
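Kinetic colorimetric format: TGR-catalysed, NADPH-driven DTNB reduction monitored via TNB absorbance. Enzyme dispensed at 20 nM; compound exposure 15 min at room temperature before reaction start.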
* marks the source's active call; other numbers are inactive results; ? = inconclusive; · = not tested or not shown; [ ] = another dose, or the depositor's remark. The full list was thinned out, with hits kept by preference. Unless noted, the call rests on the fitted dose curve; in most records, active means well fitted curve in the direction sought with a large enough effect; inconclusive means small, poorly fitted or top-dose-only effect, or another doubt; inactive means no such curve, though single readings can be large; an effect the other way counts as inactive or inconclusive.

SMILES | Shiga toxin inh | Giardia FBPA inh | CHX counter | Tb PYK inh | LmPK inhibitor | Sm TGR block
NCCCn1c(C(=O)c2cc(Cl)c(N)c(Cl)c2)c2ccccc2[n+]1[O-] | · | · | · | -3% | · | 35µM*
CCn1nc(C)c(CN2CCc3c([nH]c4ccccc34)C2C(C)(C)C)c1C (centres undefined) | -6 | -3% | -2 | -1% | -1% | ?
Cc1ccc(NC(=O)c2cc(-c3cc(C)c(C)cc3O)n[nH]2)cc1C | 9 | 5% | 15* | -7% | 6% | 3%
N#CC(=Cc1ccc(O)cc1)C(N)=C(C#N)C#N | · | · | · | -6% | · | -6%
COc1cccc(CNC(=O)C2CCN(S(=O)(=O)c3ccc4c(c3)CCCN4C(C)=O)CC2)c1 | · | · | · | 1% | · | 2%
Cc1ccsc1/C=N/NC(=O)C(O)c1ccccc1 (centres undefined) | 12 | 3% | 9.6* | -1% | -10% | 11%
COc1cc(SC)ccc1C(=O)Nc1ncc(Cl)cc1Cl | 79* | 4% | 35* | -5% | 4% | -1%
Cc1[nH]n(-c2ccccc2)c(=O)c1N=Nc1ccc(C(=O)O)cc1 | -5 | -25% | 10 | 0% | 2% | -33%
O=C(NCCN1CCc2ccccc2C1)Nc1ccc([N+](=O)[O-])cc1 | -11 | ? | 6 | -2% | 12% | -8%
CC(=O)N1CCn2c3ccc(C)cc3c3cccc1c32 | 47* | 0% | 24* | -1% | -1% | -1%
O=C(NCc1ccco1)c1ccc2ccccc2c1 | 79* | -10% | 36* | 2% | -10% | -35%
C=CCNC(=S)NNC(=O)COc1ccc(Br)cc1 | 2 | 6% | 4 | ? | 4% | 2%
COc1ccc(Br)cc1CNC(=O)C1CCN(c2nnc(-n3cccc3CNc3ccc(C)cc3)s2)CC1 | · | · | · | -2% | · | -18%
CCOc1ccccc1C(=O)N/N=C/c1c[nH]c2ccccc12 | 17 | -5% | 17 | -1% | -2%[11.5 µM] | 18%
O=C(Cn1cc(C(F)(F)F)cc(Cl)c1=O)NCc1ccc(F)cc1 | 87* | 10% | 23 | 10% | 1% | 6%
Cc1ccc(NC(=O)N2CCc3c([nH]c4ccccc34)C2c2ccccc2F)c(Cl)c1 (centres undefined) | · | · | · | -6% | · | 0%
CCN(CC)c1ccc(/C=N/n2nnnc2N)c(O)c1 | 33 | -6% | 14* | 3% | -1% | -5%
CN(Cc1ccc(F)cc1)S(=O)(=O)c1nnc(NC(=O)c2ccc(F)cc2)s1 | · | · | · | -8%[15.4 µM] | · | 6%
CC(CN(C)C)CN1c2ccccc2S(=O)(=O)c2ccccc21 (centres undefined) | · | · | · | 3% | · | ·
O=C(/C=C/c1ccc(Cl)c(Cl)c1)Nc1cccnc1 | · | · | · | 1% | · | ·
CCCn1c2ccccc2c2cnn(CC(=O)Nc3ccccc3OC)c(=O)c21 | · | · | · | 4% | · | 0%
Cc1cc(Cl)ccc1NC(=S)NCCC(c1ccccc1)c1ccccc1 | -5 | 1% | 11* | -5% | 2% | 9%
COc1ccc(/C=C(\C#N)C(=O)OCC(=O)Nc2ccc(C(C)(C)C)cc2)cc1 | 21 | -14% | 11* | 8% | 2% | 5%
Cc1nn(C)c(C)c1CNC(=O)Nc1ccc2c(c1)OCO2 | 65* | 1% | 37* | 11% | 0% | -3%
Cc1ccsc1-c1n[nH]c(=S)n1C1CCCCC1 | 12 | -7% | -2 | 3.2µM* | 8.9µM* | -2%
SMILES | Shiga toxin inh | Giardia FBPA inh | CHX counter | Tb PYK inh | LmPK inhibitor | Sm TGR block
COCC(=O)N1CCC(Oc2ccc(C(=O)N(C)CCCC3CCCC3)cc2)CC1 | 23 | 0% | 22* | 0% | 5% | -11%
Cc1ccc(-n2ncc3c(NCCCOC(C)C)ncnc32)c(C)c1 | 75 | -2% | -3 | -7% | 2% | 3%
CC(=O)NC1=NN(C(C)=O)C(C)(c2cccs2)S1 (centres undefined) | -5 | 6% | -1 | -11% | -3% | 4%
NS(=O)(=O)c1ccc(Nc2nc(-c3ccc(F)cc3)cs2)cc1 | 17 | -6% | 14 | -2% | 12% | 7%
Cn1c(-c2ccc3c(c2)OCO3)cnc1N | -4 | 15% | 13* | 19% | -6% | -2%
COc1ccc(-c2nc3cnc(N4CCN(C)CC4)nc3n(C)c2=O)cc1 | · | -5% | · | · | · | ·
CN(C)S(=O)(=O)c1ccc2c(c1)N(CC(=O)Nc1ccc(F)cc1)C(=O)CS2 | · | · | · | -2% | · | 4%
